This is part of a sample that, as a whole, favours compounds with a hit. Of some 83,000 tested, about 20% had one in any assay.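 48-hour exposure, single concentration, 96-well plates; percent growth endpoint where 0 means no net growth. Active: below 10.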 A number with no mark means an inactive call. Calls of active or inactive are those of the source.
These compounds were tested on U251 CNS (assay: NCI-60 one-dose screen, 48 h (100 = growth as untreated, 0 = no growth, -100 = all killed)). Settings: 10 µM unless noted.

Point of comparison: `O=C(Nc1cccc(Cl)c1)Nc1cccc(Cn2c(=O)[nH]c3ccc(Oc4ncccn4)cc3c2=O)c1`, growth 31.3%. Against it:
- CSc1nnc(-c2cc3c([nH]c4ccccc43)c(-c3cccc(O)c3)n2)n1-c1ccccc1 — higher, 32.3%
- Nc1cc(C(=O)NC[C@H]2CN(c3ccc(N4CCC(C(=O)O)CC4)cc3)C(=O)O2)ccc1Cl — higher, 103%
- CC(C)(Sc1cc(C(C)(C)C)c(OC(=O)CCCC(=O)O)c(C(C)(C)C)c1)Sc1cc(C(C)(C)C)c(OC(=O)CCCC(=O)O)c(C(C)(C)C)c1 — lower, 14.4%
- C=CCn1c(SCC(=O)Nc2ccc(C(=O)/C=C/c3ccc(Cl)cc3)cc2)nnc1-c1ccc(Br)cc1 — higher, 79.5%
- CCOC(=O)c1nn(-c2ccc(S(N)(=O)=O)cc2)c2nc(C)cc(=O)n12 — higher, 99%
- CN(C)CCNC(=O)c1cc2c3cc(Cl)ccc3[nH]c2c2ncccc12 — lower, 11.5%
- COc1ccccc1NC(=O)N=Nc1c(O)[nH]c2ccccc12 — higher, 97.3%
- CC(=O)N1N=C(c2ccc(C(F)(F)F)c(F)c2)CC1c1[nH]c(C)c(C(=O)NCC(F)(F)F)c1C (stereo not given) — higher, 78.8%
- CCOC(=O)c1cc2c(n1Cc1cc(OC)c(OC)c(OC)c1)-c1nc(N)sc1CCC2 — higher, 38.9%
- N#Cc1ccc(O)c(C2=NCC(c3ccccc3)O2)c1 (stereo not given) — lower, 19.6%
- CC(=O)c1c(C)nc(SCC(=O)Nc2cccc(O)c2)n1-c1ccc(Cl)cc1 — higher, 91.9%
- O=C(Nc1cccc2ccccc12)NC1CC1 — higher, 101%
- O=c1c2ccccc2n2cnc3ccc(Cl)c1c32 — higher, 78.4%
- CC(C)c1ccc(-n2c(=S)[nH]c3sc4cc(O)ccc4c3c2=O)cc1 — higher, 103%
- N#Cc1c(-c2ccccc2)cc(-c2ccccc2)n(CCCC(=O)Nc2ccccc2N)c1=O — higher, 56.7%
- CN1C(=O)/C(=C\c2nc([P+](c3ccccc3)(c3ccccc3)c3ccccc3)c(N3CCOCC3)o2)SC1=S — higher, 66.2%
- COc1ccc(/C=C/C(=O)c2cccc(OCCCCOc3cccc(C(=O)/C=C/c4ccc(OC)c(OC)c4)c3)c2)cc1OC — higher, 84.8%
- O=S(=O)(Nc1cc(Cl)ccc1Cl)c1ccc(-c2cnc(C3CC3)o2)cc1 — lower, 30.2%
- c1cnc2c(-c3nc4ccc5[nH]ncc5c4c4c3CCCC4)c[nH]c2c1 — lower, 29.8%
- Cc1nc2sc(C(=O)Nc3cccc(Br)c3)c(N)c2cc1C(O)c1ccccc1 (stereo not given) — lower, 11.1%
- Cn1ccnc1C(=O)/C=C/c1ccc(CC(=O)Nc2cc(C(F)(F)F)cc(C(F)(F)F)c2)cc1 — higher, 40.8%
- C=C1C(=O)O[C@H]2[C@H]1CC/C(Cn1cc(-c3ccccc3)nn1)=C\CC[C@@]1(C)O[C@@H]21 — higher, 50.2%
- Oc1c(I)cc(I)cc1CNCc1ccccn1 — lower, 15.6%
- CCOC(=O)c1cc2c(n1C)-c1nc(NC(C)=O)sc1CCC2 — higher, 78.2%
- COc1c(C(=O)Nc2ccc(C)c(Br)c2)ccc2ccccc12 — higher, 96.2%
- O=C(Nc1ccc(Oc2cccc(F)c2)c(Cl)c1)c1cccnc1 — higher, 32.5%
- Cc1ccc(C)n1-c1ccccc1-n1c(C)ccc1C — higher, 102%
- COc1ccc(/C=C/C(=O)c2ccc(Nc3ccnc4cc(Cl)ccc34)cc2)cc1 — higher, 84.9%
- CCN(CC)c1ccc(\C=N/N=C(N)/C(N)=N\N=C/c2ccc(N(CC)CC)cc2)cc1 — higher, 97.9%
- O=[N+]([O-])c1cccc(-c2nc3cc4nc5ccccc5[nH]c4cc3n2)c1 — higher, 98.2%

With `O=C(/C=C(/C=C/c1ccc2[nH]ccc2c1)OB(F)F)/C=C/c1ccc2[nH]ccc2c1` the growth was -84.1% (active).
In the case of `CCOC(=O)c1c2c(n3cccc(F)c13)C(=O)c1ncccc1C2=O`, the growth is reported as -35.5% (active).
For `COc1cc2c(cc1OCCCN1CCN(CCCOc3cc4c(cc3OC)C(=O)N3CCC[C@H]3C=N4)CC1)C=CC(C)(C)O2`, the growth was -98.5% (active).
For `CCC(C(=O)[C@@H](C)[C@@H](O)[C@H](C)[C@@H]1O[C@@H]([C@@H](CC)C(=O)ONC(=O)c2ccccc2)CC[C@@H]1C)[C@H]1O[C@]2(C=CC(=O)[C@]3(CC[C@@](C)([C@H]4CC[C@](O)(CC)[C@H](C)O4)O3)O2)[C@H](C)C[C@@H]1C` (stereo not given in full), the growth was -19% (active).
For `C=C1C(=O)O[C@H]2[C@H]1CC/C(COC(=O)c1cc3ccccc3s1)=C\CC[C@@]1(C)O[C@@H]21`, the growth was -82.6% (active).
In the case of `N=C(N)c1ccc(-c2ccc(-c3ccccc3)o2)cc1`, the growth is reported as -77.7% (active).
`COC12C=C/C(=C(/C(=O)OCc3ccncn3)C(=O)CCCCCCCCC3(OC)C=C/C(=C(/C(=O)OCc4ccncn4)C(=O)CCCCCCCC1)O3)O2` was tested, and the growth was 0.453% (active).
For `COC1=CC(c2ccc[nH]2)=N/C1=C\c1[nH]c(C)c(C(=O)OC(C)C)c1C`, the growth was -26.7% (active).
For `COc1ccc(/C=C(\C#N)n2nnc3cc(Cl)ccc32)cc1`, the growth was 5.37% (active).

— PubChem BioAssay (NCI)
